The OligoGym collection
Also: reference of the scale not given here.

The sequences below were run against PML (assay: pooled miR-30 sensor sort-seq; sequence = guide strand). Conditions: shRNA.
Sequence TTGTATTGGAGACATCCAGGTC has a sensor-assay potency score (higher = more potent) of -0.853. TTCATTGTCAATCTTGAGGTCA showed a sensor-assay potency score (higher = more potent) of 0.253. Sequence TCGTGCTTGAGGAACCACTGGT has a sensor-assay potency score (higher = more potent) of 0.0745. AAGTCTGAGAGTCACCTGCTGT gave a sensor-assay potency score (higher = more potent) of -0.995. In the case of TACAGCTGCATCTTTCCCCTGG, the sensor-assay potency score (higher = more potent) is reported as 0.227. Work on TATTGGAGACATCCTCTCCATA yielded a sensor-assay potency score (higher = more potent) of -1.32. TTGTATTGGAGACATCCTCTCC showed a sensor-assay potency score (higher = more potent) of -0.965. Sequence TTCGGCATCTGAGTCTTCCGAG has a sensor-assay potency score (higher = more potent) of 0.322. TTTCTCGCCAGGTAGGTCTGGG was tested, and the sensor-assay potency score (higher = more potent) was 0.0297. In the case of TTCTTGAGTTTGAAGCTGCTGG, the sensor-assay potency score (higher = more potent) is reported as -0.233. In the case of TCCATCTTGATGACCTTCCTGG, the sensor-assay potency score (higher = more potent) is reported as -0.889.

The sequences below were run against PNPLA3 in the same assay as above. Conditions: shRNA.
With TCTGCTTTGGTCTCTGCTGGAC the sensor-assay potency score (higher = more potent) was -0.599. TAGCAGCTCATCTCCCTCCAGC was tested, and the sensor-assay potency score (higher = more potent) was -1.05. In the case of TCTTGCTCATGTATCCACCTTT, the sensor-assay potency score (higher = more potent) is reported as -0.0736. In the case of TTCGTGGACTTGACTTTAGGGC, the sensor-assay potency score (higher = more potent) is reported as -0.495. For TATCGCACGCCTCTGAAGGAAG, the sensor-assay potency score (higher = more potent) was -1.42. TAGCAAGTTGCAAATCTTGCTC was tested, and the sensor-assay potency score (higher = more potent) was -0.46. Sequence TTTGCAGAGACCCTGTCGGAGG has a sensor-assay potency score (higher = more potent) of -0.649. For TAGAAGGGGATGAAGCAGGAAC, the sensor-assay potency score (higher = more potent) was -0.79. Sequence TTACATAAGACATTATCCTAAT has a sensor-assay potency score (higher = more potent) of -0.725. TAAGACATTATCCTAATGGGTA showed a sensor-assay potency score (higher = more potent) of -0.331. Work on TTGCTTAAGTTGAAGGATGGAT yielded a sensor-assay potency score (higher = more potent) of -0.584. With ATTACATAAGACATTATCCTAA the sensor-assay potency score (higher = more potent) was -0.605.
